Inconclusive results are not listed. Calls of active or inactive are those of the source. Unless noted, the call rests on the fitted dose curve.
Legend:
[1] = Nuclear factor erythroid 2-related factor 2/antioxidant responsive element (Nrf2/ARE) small molecule agonists: qHTS cell viability counter screen in human keratinocytes (AID 1919968; active means well fitted curve in the direction sought with a large enough effect in the repeat runs; an effect the other way counts as inactive or inconclusive; further: nearly all actives have a fitted effect of over 55% in size)
Method in brief: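 KeratinoSens cells (HaCaT keratinocytes stably carrying an ARE-luciferase reporter) were seeded at 1,500 cells/well and rested 5 h at 37 C/5% CO2. They were then exposed to compounds in DMSO for 23 h. Viability was read by CellTiter-Fluor fluorescence after 1 h.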

[2] = target: Gonadotropin-releasing hormone receptor (Homo sapiens) (UniProt P30968); experiment: Human gonadotropin-releasing hormone receptor (GnRHR) small molecule agonists, calcium flux assay in GnRHR-HEK293 cells (AID 1920063); further: nearly all actives have a fitted effect of over 35% in size
Method in brief: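 HEK293 cells stably expressing human GnRHR were plated 18 h at 37 °C, loaded with calcium dye 1 h at 37 °C, then given compound in agonist mode; fluorescence (Ex/Em 480/540) read kinetically for 3 min at 1 s intervals.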

[3] = target: KiSS-1 receptor (Homo sapiens) (UniProt Q969F8); experiment: Human kisspeptin (KISS1R) small molecule agonists, calcium flux assay in KISS1R-HEK293 cells (AID 1920064; active means well fitted curve in the direction sought with a large enough effect in the repeat runs; an effect the other way counts as inactive or inconclusive)
Method in brief: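 HEK293 cells stably expressing human KISS1R were plated 18 h at 37 °C, loaded with calcium dye for 1 h at 37 °C, then given compound by pin tool. Fluorescence (Ex/Em 480/540) was read kinetically for 3 min.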

[4] = G protein-coupled receptor (GPCR) small molecule agonists, calcium flux assay: HEK293 wild type cell line counter screen (AID 1920065)
Method in brief: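 Cells were plated and cultured 18 h at 37 C/5% CO2, then loaded with calcium dye for 1 h at 37 C. Compounds in DMSO were pin-transferred in agonist mode, and fluorescence (Ex/Em 480/540) was read kinetically for 3 min at 1 s intervals.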

[5] = p53 small molecule agonists, cell-based qHTS assay with rat liver microsomes (AID 1963578)
Method in brief: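 Metabolic activation is supplied by rat liver microsomes with NADPH (each 0.5 mg/mL final). p53RE-bla cells incubate with compound 16 h at 37 C; reporter activity is measured by LiveBLAzer fluorescence.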

[6] = p53 small molecule agonists, cell-based qHTS assay with rat liver microsomes: qHTS cell viability counter screen (AID 1963580); further: nearly all actives have a fitted effect of over 45% in size
Method in brief: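 In HCT-116 cells carrying a p53 response element-bla reporter, compounds were metabolically activated in situ by rat liver microsomes with NADPH over 16 h. Cell ATP content then served as the cytotoxicity measure.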

[7] = p53 small molecule agonists, cell-based qHTS assay: qHTS cell viability counter screen (AID 1963581); further: nearly all actives have a fitted effect of over 45% in size
Method in brief: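 p53RE-bla HCT-116 cells were exposed to compounds for 16 h at 37 C; after the beta-lactamase FRET read in the same wells, CellTiter-Glo was added and luminescence (intracellular ATP) read after 30 min at room temperature.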

[8] = cAMP Responsive Elements (CRE) small molecule agonists, cell-based qHTS assay (AID 1963590)
Method in brief: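 CRE-bla HEK 293T cells in DMEM with 10% dialyzed FBS, NEAA, pyruvate and 25 mM HEPES were plated 18 h at 37 C/5% CO2, then exposed to compounds in DMSO for 3 h before LiveBLAzer B/G FRET substrate addition.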

[9] = cAMP Responsive Elements (CRE) small molecule antagonists, cell-based qHTS assay (AID 1963591; active means well fitted inhibition curve with a large enough effect in the signal ratio in the repeat runs, not every such curve was filed as active; the % refers to the signal ratio)
Method in brief: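 CRE-bla HEK293T cells were plated 18 h at 37 °C/5% CO2, pinned with compound in DMSO, then stimulated with NKH477 at 0.25 uM final for 3 h. LiveBLAzer B/G FRET substrate was added and plates incubated 2 h at room temperature.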

[10] = target: Beta-2 adrenergic receptor (Homo sapiens) (UniProt P07550); experiment: Adrenergic beta2 receptor (ADRB2) small molecule antagonists, cell-based qHTS assay (AID 1963592); further: series mostly up to about 92 µM; nearly all actives have a fitted effect of over 50% in size
Method in brief: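 Cells (CHO, stable ADRB2 overexpression) incubated 18-20hr at 37C; compounds added from DMSO; agonist mix (1nM isoproterenol, 100uM IBMX, 25uM Ro-20-1724) added; 0.5hr RT; d2-cAMP and anti-cAMP-cryptate added; 1hr RT; 665/615 nm read.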

[11] = target: D(2) dopamine receptor (Homo sapiens) (UniProt P14416); experiment: Dopamine D2 receptor (DRD2) small molecule antagonists, cell-based qHTS assay (AID 1963595; active means well fitted inhibition curve with a large enough effect in the signal ratio in the repeat runs, with a control signal flat; the % refers to the signal ratio)
Method in brief: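 In this cell-based antagonist screen, compounds act for 10 min at room temperature before a 30 min challenge with 12 nM quinpirole and 200 nM NKH477. cAMP is quantified by HTRF competition in DRD2-HEK293 cells containing 0.1 mM Ro20-1724.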

[12] = p53 small molecule agonists, cell-based qHTS assay (AID 1963582; active means well fitted activation curve with a large enough effect in the signal ratio in the repeat runs, not every such curve was filed as active; the % refers to the signal ratio)
Method in brief: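 p53RE-bla beta-lactamase reporter cells rested 5 h at 37 C/5% CO2, then received compounds in DMSO by pin transfer and were incubated 16 h at 37 C. LiveBLAzer B/G FRET substrate was loaded for 2 h at room temperature before fluorescence reading.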

[13] = target: 5-hydroxytryptamine receptor 2A (Homo sapiens) (UniProt P28223); experiment: 5-hydroxytryptamine receptor 2A (HTR2A) small molecule antagonists, cell-based qHTS assay (AID 1963586); further: nearly all actives have a fitted effect of over 45% in size
Method in brief: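 Antagonist-mode intracellular calcium assay: DOI (4 nM) added after 5 min compound pre-incubation at room temperature to dye-loaded HTR2A-CHO cells. Fluorescence followed for 3 min, sampled every second.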

[14] = target: 5-hydroxytryptamine receptor 2A (Homo sapiens) (UniProt P28223); experiment: 5-hydroxytryptamine receptor 2A (HTR2A) small molecule agonists, cell-based qHTS assay (AID 1963587); further: nearly all actives have a fitted effect of over 30% in size
Method in brief: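 HTR2A-CHO cells, plated 18 h at 37 C/5% CO2, dye-loaded 1 h at 37 C; compounds in DMSO added by pin tool (agonist mode). Intracellular calcium flux read as kinetic fluorescence on FDSS over 2 min at 1 s intervals.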

[15] = target: Muscarinic acetylcholine receptor M1 (Homo sapiens) (UniProt P11229); experiment: Cholinergic receptor muscarinic 1 (CHRM1) small molecule agonists, cell-based qHTS assay (AID 1963589); further: nearly all actives have a fitted effect of over 35% in size
Method in brief: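 CHO cells stably expressing human CHRM1, seeded 18 h at 37 C/5% CO2, dye-loaded 1 h at 37 C, then given compound in agonist mode; intracellular calcium fluorescence read kinetically at 1 s intervals. Fifteen concentrations, three independent runs.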

[16] = target: Beta-2 adrenergic receptor (Homo sapiens) (UniProt P07550); experiment: Adrenergic beta2 receptor (ADRB2) small molecule agonists, cell-based qHTS assay (AID 1963593);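 further: CHO cells stably overexpressing human ADRB2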
Method in brief: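 CHO cells stably over-expressing ADRB2 were plated overnight at 37C, then dosed with compounds plus a stimulation mix containing 100uM IBMX and 25uM Ro-20-1724 for 0.5hr at room temperature. cAMP was measured by HTRF competition, 1hr.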

[17] = target: D(2) dopamine receptor (Homo sapiens) (UniProt P14416); experiment: Dopamine D2 receptor (DRD2) small molecule agonists, cell-based qHTS assay (AID 1963594); further: nearly all actives have a fitted effect of over 35% in size
Method in brief: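 HEK293 cells stably expressing DRD2 were cultured 24 h at 37 C, then given Ro20-1724 (0.1 mM final) and compounds for 10 min at room temperature. NKH477 (200nM) was then added for 30 min. cAMP was read by HTRF.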

[18] = p53 small molecule agonists, cell-based qHTS assay with human liver microsomes: qHTS cell viability counter screen (AID 1963579); further: nearly all actives have a fitted effect of over 45% in size
Method in brief: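 After the 460/530 nm beta-lactamase read, CellTiter-Glo was added to the same wells and luminescence measured after 30 min at room temperature, giving viability of p53RE-bla cells treated 16 h with compounds plus microsomes and NADPH.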

[19] = target: Muscarinic acetylcholine receptor M1 (Homo sapiens) (UniProt P11229); experiment: Cholinergic receptor muscarinic 1 (CHRM1) small molecule antagonists, cell-based qHTS assay (AID 1963588); further: nearly all actives have a fitted effect of over 40% in size
Method in brief: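 CHRM1-CHO calcium-flux assay, antagonist mode. Cells were seeded 18 h, dye-loaded 1 h at 37 C and given compound for 5 min at RT, then acetylcholine was added at 50nM. FDSS fluorescence was read 3 min; 15 concentrations, three runs.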

Measured: Potency

Gonadotropin-releasing hormone receptor (Homo sapiens), sequence (P30968 whole entry, looked up): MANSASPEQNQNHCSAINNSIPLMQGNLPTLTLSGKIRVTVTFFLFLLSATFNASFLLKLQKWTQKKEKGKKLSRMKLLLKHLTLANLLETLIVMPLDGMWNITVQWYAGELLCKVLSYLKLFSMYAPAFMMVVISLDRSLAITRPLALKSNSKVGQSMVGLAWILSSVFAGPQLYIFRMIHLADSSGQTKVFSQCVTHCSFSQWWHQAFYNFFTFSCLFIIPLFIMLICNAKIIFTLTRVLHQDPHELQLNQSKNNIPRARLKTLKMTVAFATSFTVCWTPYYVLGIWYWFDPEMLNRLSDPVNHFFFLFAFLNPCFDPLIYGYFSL
KiSS-1 receptor (Homo sapiens), sequence (Q969F8 whole entry, looked up): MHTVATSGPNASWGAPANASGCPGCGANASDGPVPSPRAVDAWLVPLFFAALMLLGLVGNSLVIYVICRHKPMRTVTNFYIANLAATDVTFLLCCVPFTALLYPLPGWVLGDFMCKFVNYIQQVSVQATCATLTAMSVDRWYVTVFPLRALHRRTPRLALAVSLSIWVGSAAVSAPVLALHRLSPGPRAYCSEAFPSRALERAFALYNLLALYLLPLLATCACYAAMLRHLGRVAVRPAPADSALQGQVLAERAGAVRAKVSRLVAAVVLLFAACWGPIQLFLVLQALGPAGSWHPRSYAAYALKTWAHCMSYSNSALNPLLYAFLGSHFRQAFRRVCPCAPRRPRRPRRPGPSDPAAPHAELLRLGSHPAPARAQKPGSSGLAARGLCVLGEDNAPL
D(2) dopamine receptor (Homo sapiens), sequence (P14416 whole entry, looked up): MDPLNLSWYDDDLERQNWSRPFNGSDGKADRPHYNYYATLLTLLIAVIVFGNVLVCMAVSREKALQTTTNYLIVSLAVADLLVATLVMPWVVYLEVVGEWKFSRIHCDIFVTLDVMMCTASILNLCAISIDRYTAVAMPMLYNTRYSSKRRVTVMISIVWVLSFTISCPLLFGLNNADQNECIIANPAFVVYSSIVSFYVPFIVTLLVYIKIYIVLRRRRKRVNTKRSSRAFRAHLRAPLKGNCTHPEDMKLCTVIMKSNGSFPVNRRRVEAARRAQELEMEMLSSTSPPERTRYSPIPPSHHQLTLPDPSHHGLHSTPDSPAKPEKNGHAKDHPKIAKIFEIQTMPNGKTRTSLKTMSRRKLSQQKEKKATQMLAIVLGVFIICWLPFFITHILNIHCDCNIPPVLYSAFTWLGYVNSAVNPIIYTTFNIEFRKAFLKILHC
Muscarinic acetylcholine receptor M1 (Homo sapiens), sequence (P11229 whole entry, looked up): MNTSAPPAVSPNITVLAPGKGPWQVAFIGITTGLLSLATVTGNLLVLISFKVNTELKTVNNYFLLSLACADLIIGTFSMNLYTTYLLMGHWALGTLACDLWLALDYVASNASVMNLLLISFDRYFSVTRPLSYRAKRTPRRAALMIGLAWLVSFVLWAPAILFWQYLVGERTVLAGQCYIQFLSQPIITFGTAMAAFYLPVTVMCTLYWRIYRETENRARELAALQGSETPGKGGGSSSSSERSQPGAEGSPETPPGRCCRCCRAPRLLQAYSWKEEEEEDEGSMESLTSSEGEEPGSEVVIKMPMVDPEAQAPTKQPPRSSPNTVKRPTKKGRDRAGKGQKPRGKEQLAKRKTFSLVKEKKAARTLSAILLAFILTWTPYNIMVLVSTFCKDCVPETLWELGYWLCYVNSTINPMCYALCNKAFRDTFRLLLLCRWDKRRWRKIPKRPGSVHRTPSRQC
Beta-2 adrenergic receptor (Homo sapiens), sequence (P07550 whole entry, looked up): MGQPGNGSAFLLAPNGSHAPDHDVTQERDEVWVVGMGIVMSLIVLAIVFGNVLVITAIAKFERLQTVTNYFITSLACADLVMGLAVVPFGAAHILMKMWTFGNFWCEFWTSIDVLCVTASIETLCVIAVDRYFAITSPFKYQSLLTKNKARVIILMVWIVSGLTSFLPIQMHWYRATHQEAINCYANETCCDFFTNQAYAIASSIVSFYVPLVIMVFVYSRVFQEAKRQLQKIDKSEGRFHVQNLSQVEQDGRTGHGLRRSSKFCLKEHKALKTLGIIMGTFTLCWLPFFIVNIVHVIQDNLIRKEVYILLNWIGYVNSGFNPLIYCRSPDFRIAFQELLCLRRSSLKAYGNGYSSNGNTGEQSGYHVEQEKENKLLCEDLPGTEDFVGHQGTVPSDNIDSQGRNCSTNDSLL
5-hydroxytryptamine receptor 2A (Homo sapiens), sequence (P28223 whole entry, looked up): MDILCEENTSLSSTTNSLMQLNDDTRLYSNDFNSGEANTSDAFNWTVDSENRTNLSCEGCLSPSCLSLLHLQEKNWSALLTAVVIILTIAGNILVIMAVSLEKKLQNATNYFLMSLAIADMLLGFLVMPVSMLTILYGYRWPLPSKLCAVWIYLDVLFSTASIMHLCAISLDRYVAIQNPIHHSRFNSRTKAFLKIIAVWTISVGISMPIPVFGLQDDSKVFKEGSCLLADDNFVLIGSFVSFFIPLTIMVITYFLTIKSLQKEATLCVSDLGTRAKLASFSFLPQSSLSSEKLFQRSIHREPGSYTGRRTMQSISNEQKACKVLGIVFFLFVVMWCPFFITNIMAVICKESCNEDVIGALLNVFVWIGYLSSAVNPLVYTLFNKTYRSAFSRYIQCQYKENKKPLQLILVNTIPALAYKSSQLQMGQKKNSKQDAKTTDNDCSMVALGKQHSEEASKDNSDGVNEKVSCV

O=C(N[C@H](CO)[C@H](O)c1ccc([N+](=O)[O-])cc1)C(Cl)Cl
not listed: [12] | [13] | [14] | [15] | [16] | [17] | [18] | [19]
inactive: all other assays above

CCc1cccc2c(CCO)c[nH]c12
not listed: [18] | [19]
inactive: all other assays above

O=S1(=O)N=C(O)c2ccccc21
not listed: [5] | [12] | [16]
inactive: all other assays above

O=[N+]([O-])c1ccc(Cl)cc1Cl
not listed: [5] | [12] | [16]
inactive: all other assays above

Cn1cc(C(=O)[C@@H]2CCc3nc[nH]c3C2)c2ccccc21
not listed: [5] | [12] | [16]
inactive: all other assays above

NC(=O)c1ccccc1
not listed: [5] | [12]
inactive: all other assays above

Cc1c(-c2cccnc2)c2ccccc2n1CCCCC(=O)O
not listed: [7] | [8] | [9] | [11] | [16]
inactive: all other assays above

CN(C)C(=O)Nc1ccccc1
not listed: [5] | [12]
inactive: all other assays above
